These entries were drawn from the full list.
Vaccinia stage = blocks a specific stage of Vaccinia orthopoxvirus infection, primary screen, cell-based, single point | activity change (mCherry), % (no concentration beside the values) | Vaccinia-infected cells, mCherry/Venus stage reporter fluorescence; hits give low values | hit rate 0.01% among 89,000; in the data active means activity change below about -37%, passing the limit was not always enough; tested in A549 cells
Starred values were filed as active, the others as inactive.

SMILES | Vaccinia stage
C[C@@H]1CN([C@H](C)CO)C(=O)c2cc(NC(=O)CCN3CCOCC3)ccc2O[C@@H]1CN(C)Cc1ccc(C(=O)Nc2ccccc2N)cc1 | 22
CCNC(=O)[C@@H]1[C@@H](CO)[C@@H]2Cn3c(ccc(C4=CCCC4)c3=O)[C@H]1N2C(=O)CC | 7
CCCN(C)C[C@@H]1OCCCC[C@@H](C)Oc2ccc(NS(=O)(=O)c3ccc(F)cc3)cc2C(=O)N([C@@H](C)CO)C[C@@H]1C | -14
Cc1noc(C)c1NC(=O)N(C)C[C@@H]1Oc2ncc(C#CC(C)(C)O)cc2C(=O)N([C@H](C)CO)C[C@@H]1C | 3
CN(C)CC(=O)Nc1ccc2c(c1)[C@H]1C[C@@H](CC(=O)NCc3ccccc3)O[C@@H](CO)[C@H]1O2 | 17
C[C@@H]1CCCCO[C@@H](CN(C)C)[C@H](C)CN([C@@H](C)CO)C(=O)c2cc(NS(=O)(=O)c3ccccc3)ccc2O1 | 12
O=C(C[C@H]1CC[C@@H]2[C@H](COC[C@@H](O)CN2S(=O)(=O)c2cccc(F)c2)O1)NCCCN1CCOCC1 | 12
COc1ccc(S(=O)(=O)Nc2ccc3c(c2)C(=O)N([C@@H](C)CO)C[C@H](C)[C@@H](CN(C)C(=O)Nc2cccc4ccccc24)O3)cc1 | 17
COc1ccc2c3c(n(C)c2c1)[C@H](CO)N(Cc1ccccc1OC)CC31CCN(CC2CCOCC2)CC1 | -8
C[C@H](CO)N1C[C@H](C)[C@@H](CN(C)Cc2ccccc2)Oc2cc(C#C[C@@H](C)O)ccc2S1(=O)=O | -16
COc1ccc(CN(C)C[C@@H]2Oc3ccc(NC(=O)NC(C)C)cc3C(=O)N([C@H](C)CO)C[C@H]2C)cc1 | 11
CC(C)NC(=O)N(C)C[C@H]1OCCCC[C@@H](C)Oc2ccc(NC(=O)Cc3ccccc3)cc2C(=O)N([C@H](C)CO)C[C@@H]1C | 6
O=C(C[C@H]1C[C@H]2c3cc(NC(=O)C4CCOCC4)ccc3O[C@H]2[C@@H](CO)O1)NCc1ccncc1 | 8
O=C(C[C@H]1C[C@H]2c3cc(NC(=O)Cc4ccncc4)ccc3O[C@H]2[C@H](CO)O1)NCCc1ccccc1 | -5
